The list is not random: actives were taken first. Their share in the collection is about 4.8%.
ALR inh – inhibitors of human ALR sulfhydryl oxidase, primary screen, biochemical, H2O2 detection, HRP-luminol luminescence, single point; FAD-linked sulfhydryl oxidase ALR (Homo sapiens), P55789; purified ALR, DTT oxidation; inhibition, % (concentration not given with the values); 290,000 compounds, 3.8% hits;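 active means mean replicate inhibition above about 79%, with every replicate also reaching it, limit read from the data; inconclusive means only one of the two criteria met; inactive means mean below limit and not every replicate reaching it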
Target sequence (P55789 whole entry, looked up): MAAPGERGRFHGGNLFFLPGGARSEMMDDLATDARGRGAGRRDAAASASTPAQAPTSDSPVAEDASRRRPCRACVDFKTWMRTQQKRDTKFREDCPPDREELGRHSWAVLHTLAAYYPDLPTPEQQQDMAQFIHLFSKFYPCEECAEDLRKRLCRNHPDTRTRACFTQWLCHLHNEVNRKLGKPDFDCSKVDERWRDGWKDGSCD
SUMO Mot1 rescue – yeast Mot1-301 growth rescue at high temperature, primary screen, SUMOylation pathway inhibitor project, S. cerevisiae, ATP luminescence, 38.5C; growth rescue, % at 18.8 µM; 320,000 compounds, 1% hits; S. cerevisiae Mot1-301 growth rescue; percent above DMSO median, 100 means doubled;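 active means every valid replicate shows activation above 250% relative to neutral control wells; inactive means the rest, any valid replicate at or below 250%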;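 further: OY570 slx delta 5 strain wells were the positive control but not used for scaling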
AI-2 QS modul – Vibrio harveyi AI-2 quorum sensing modulators, primary screen, JMH597 strain, luminescence/OD600 ratio; Vibrio harveyi JMH597 AI-2 luminescence/OD600 ratio, 9 h; stronger effect = lower value; strain lacks LuxN and CqsS sensors; 0 = neutral-control median; AID 2094, 2009; activity change, % at 7.5 µM; 300,000 compounds, 0.4% hits; in the data active means activity change below about -75%, passing the limit was not always enough; inconclusive means no clear call, values can overlap the other calls;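 further: luminescence divided by OD600 gain over 9 h not by final OD600 alone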
HIF act – HIF pathway transcriptional activators, primary screen, cell-based, U2OS HRE-luciferase, luminescence. U2OS HRE-luciferase reporter; normalized: DMSO 0%, desferrioxamine 100%. activation, % at 7.5 µM (by protocol). 300,000 compounds, 0.32% hits;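 active means mean activation of at least 10% of the iron chelator positive control signal, with at least half of replicates also reaching 10%; inconclusive means mean and replicate majority disagree about reaching 10%; inactive means mean and most replicates under 10%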
Numbers without * were called inactive; ? = inconclusive; · = no result given.

SMILES	ALR inh	SUMO Mot1 rescue	AI-2 QS modul	HIF act
CC(C)CN1CCN(Cc2ccc(F)cc2Cl)CC1CCO (stereo not given)	-3	4	11	-1
CCOC(=O)c1c(NS(=O)(=O)c2ccccc2)n(CCCOC)c2nc3ccccc3nc12	23	100	14	455*
CC(Cc1ccccc1Sc1ccccc1)N(C)C (stereo not given)	-12	16	13	-1
Cc1c(CC(=O)N2C[C@H]3C[C@@H](C2)c2cccc(=O)n2C3)c(=O)oc2cc(O)c(Cl)cc12	-11	-5	-4	1
C/C(=N\NC(=O)c1ccccc1)c1c(O)n(C2CCCCC2)c(=O)[nH]c1=O	93*	4	15	1
O=C(O)Cn1cc(C=C2C(=O)NC(=O)NC2=O)c2ccccc21	49	36	7	1
CN1C(=O)C(c2ccc([N+](=O)[O-])cc2[N+](=O)[O-])C(=O)N(C)C1=O	-30	-6	16	-7
COc1cc(C(=O)OC2C[C@H]3CC[C@@H](C2)N3)ccc1O (stereo not given in full)	84*	-14	12	0
C/C(=N\Nc1ccccc1)c1c(O)n(C)c(=O)n(C)c1=O	99*	23	-1	0
COCCCn1c(N)c(C(=O)OCCOC)c2nc3ccccc3nc21	·	35	41	0
CN=C(SCc1ccccc1)c1c(O)n(C)c(=O)n(C)c1=O	98*	11	20	0
CCCNC(=O)N1[C@H]2CC[C@@H]1C(C(=O)OC)=C(c1ccccc1)C2	-4	-2	5	0
N#CC1=C(N)Oc2c(c(=O)sc3ccccc23)C1c1ccncc1 (stereo not given)	95*	-3	3	0
CC/C(=N\N1CCCCCC1)c1c(O)n(-c2ccc(C)cc2)c(=O)[nH]c1=O	·	-10	-2	12*
O=C(c1cccnc1)c1cc2ccccc2[nH]1	2	50	20	16*
Oc1ccc(CC2CC3CCN2CC3)cc1O (stereo not given)	99*	5	-1	-1
COC(=O)C1=C(c2c(C)noc2C)C[C@@H]2CC[C@H]1N2C(=O)NCC1CC1	-5	-1	·	·
CC(=NCC1CCCO1)c1c(O)n(-c2ccc(Cl)cc2)c(=O)[nH]c1=O (stereo not given)	-4	547*	32	0
Cc1ccc(/C=C2/C(=O)NC(=O)N(Cc3ccc(F)cc3)C2=O)o1	·	-10	-7	0
ClCCNc1nc2ccc(Cl)cc2[nH]1	98*	12	34	1
CCc1ccccc1NC(=O)CNCc1ccccc1	-2	-12	23	0
CC(=O)N1CCN(c2ccc([N+](=O)[O-])cc2C=C2C(=O)NC(=O)NC2=O)CC1	-14	-18	11	0
Cc1ccc(N2C(=O)NC(=O)/C(=C\C=C\c3ccco3)C2=O)cc1C	96*	23	11	0
C/C(=N\Nc1ccccc1)c1c(O)n(Cc2ccccc2)c(=O)[nH]c1=O	98*	121	-49	0
COc1cccc(CCNCc2ccc(SC)cc2)c1	1	-5	5	-2
SMILES	ALR inh	SUMO Mot1 rescue	AI-2 QS modul	HIF act
CC(N)Cc1cn(Cc2ccccc2)c2ccccc12 (stereo not given)	-41	0	2	0
O=[N+]([O-])c1cc(O)c(O)c([N+](=O)[O-])c1	92*	-2	·	·
CN(C)c1ccc(/C=C/[N+](=O)[O-])cc1	98*	119	-9	3
CC1Oc2cc3c(-c4c(O)cc(O)c5c(O)c6c(cc45)OC(C)C(C)C6=O)c(O)cc(O)c3c(O)c2C(=O)C1C (stereo not given)	-24	3	-89*	0
Nc1ccc(S(=O)(=O)N2CCCCC2c2cccnc2)cc1 (stereo not given)	90*	244	14	·
Cc1cc(/C=C2\C(=O)NC(=O)N(c3ccc(F)cc3)C2=O)c(C)n1-c1ccc(C(=O)O)cc1	98*	20	21	0
CNc1cc(Cl)c2nonc2c1[N+](=O)[O-]	·	·	-90*	0
CCN(CC)c1ccc(N=Cc2c(O)n(-c3cc(OC)ccc3OC)c(=O)[nH]c2=O)cc1	95*	86	15	1
Cc1c(CCN)ccc2c1[nH]c1ccccc12	-3	-4	17	-30
Cc1c(CC(=O)N2C[C@H]3C[C@@H](C2)c2cccc(=O)n2C3)c(=O)oc2c(C)c(O)ccc12	89*	2	12	0
c1ccc(Nc2ccc(Nc3ccccc3)cc2)cc1	98*	151	·	·
CNC(=O)Oc1cccc2ccccc12	-27	-12	9	1
CCN1C(=O)/C(=C/c2ccc3c(c2)CCN3CCCCl)C(=O)NC1=S	98*	-9	-40	-2
CCOC(=O)C1=Nc2ccccc2/C1=C\c1c(O)n(C)c(=O)n(C)c1=O	98*	305	26	0
COc1cccc(-c2sc3ccccc3c2-c2ccc(OCCN3CCOCC3)cc2)c1	-1	462*	·	·
CCN(CC)S(=O)(=O)c1ccc(N=Cc2c(O)n(-c3ccccc3)c(=O)[nH]c2=O)cc1	-5	73	13	0
CCN(C(=O)COC(=O)c1cn(C)c2ccccc12)c1ccc(F)cc1	1	5	·	·
Cc1ccc(-n2c(O)c(/C=N/Nc3ccccc3)c(=O)[nH]c2=O)cc1C	99*	310*	1	0
O=C1NC(=S)N(c2ccc(F)cc2)C(=O)/C1=C/c1ccco1	93*	35	37	0
Cn1c(O)c(C(=O)c2ccccc2)c(=O)n(C)c1=O	46	1	9	0
C=CCN1C(=O)/C(=C/c2ccc3c(c2)CCCN3CCC)C(=O)NC1=S	99*	-8	14	0
CCn1nc(-c2ccccc2)nc2c(=O)n(C)c(=O)nc1-2	-71	44	-93*	-1
O=[N+]([O-])c1ccc(N2CCCC2)c(F)c1Br	-1	-6	21	0
COC(C)(C)CCCC(C)C/C=C/C(C)=C/C(=O)OC(C)C (stereo not given)	-4	117	·	·
Cc1ccc2c(c1)=NC(=O)/C(=C/c1c(O)[nH]c(=O)[nH]c1=O)C=2	9	5	24	0
Cc1ccc(/C=C2\C(=O)NC(=O)N(Cc3ccccc3Cl)C2=O)o1	99*	22	8	0
N[C@@H]1CCCC[C@H]1N.O=C(O)C(=O)O.[Pt]	47	7	2	0
Cc1cc(OCC(=O)N[C@H](C(=O)O)c2ccccc2)c2c3c(c(=O)oc2c1)CCC3	-11	-15	14	0
COc1cccc(-n2nc(C(=O)N3CCC4(CC3)OCCO4)c3ccccc3c2=O)c1	94*	4	·	·
